# Source: PMC7862700, “An all-to-all approach to the identification of sequence-specific readers for epigenetic DNA modifications on cytosine”
# Tests used:
# Assay in all cases: DAPPL (digital affinity profiling via proximity ligation, sequencing); 10 mM Tris-HCl pH 7.5, 50 mM NaCl, 1 mM DTT, 4% glycerol, room temperature, 30 min; GST-TFs on glutathione beads, 16-mer random dsDNA library, 0.1% formaldehyde crosslink after washing; high values mean tight binding
# FLI1 = target: T1, FLI1 (Homo sapiens, UniProt Q01543 1-452); conditions: protein: recombinant; tags: N-terminal GST; dsDNA, one strand shown
# T1 sequence: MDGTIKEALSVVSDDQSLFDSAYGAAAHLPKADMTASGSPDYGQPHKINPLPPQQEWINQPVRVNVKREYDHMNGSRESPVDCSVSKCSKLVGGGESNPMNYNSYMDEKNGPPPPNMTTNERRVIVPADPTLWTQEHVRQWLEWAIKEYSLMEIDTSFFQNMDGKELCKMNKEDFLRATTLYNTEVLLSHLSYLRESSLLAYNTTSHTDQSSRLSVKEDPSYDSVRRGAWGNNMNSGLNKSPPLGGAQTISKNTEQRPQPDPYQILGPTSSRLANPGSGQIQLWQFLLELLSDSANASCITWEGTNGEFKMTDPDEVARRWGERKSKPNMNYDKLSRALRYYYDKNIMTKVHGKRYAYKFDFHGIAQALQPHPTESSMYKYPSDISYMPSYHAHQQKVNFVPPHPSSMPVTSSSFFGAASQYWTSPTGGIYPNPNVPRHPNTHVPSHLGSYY
# Method in brief: (§1)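 A tag-only sample was pooled with DNA-barcoded human transcription factors that had been expressed in yeast as GST fusions and captured on glutathione beads. The pools were incubated for 30 min at room temperature with 200 nmole of a random double-stranded 16-mer DNA library in Tris/NaCl/DTT/glycerol buffer, then washed, crosslinked with 0.1% formaldehyde, proximity-ligated (BsaI/T4 ligase, 1 h, 37 °C), PCR-amplified and sequenced on an Illumina NextSeq500. Binding signal is each hexamer's read frequency for a factor divided by its frequency for the tag-only sample.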
# ELK1 = target: T2, ELK1 (Homo sapiens, UniProt P19419 1-428); conditions: protein: recombinant; tags: N-terminal GST; dsDNA, one strand shown
# T2 sequence: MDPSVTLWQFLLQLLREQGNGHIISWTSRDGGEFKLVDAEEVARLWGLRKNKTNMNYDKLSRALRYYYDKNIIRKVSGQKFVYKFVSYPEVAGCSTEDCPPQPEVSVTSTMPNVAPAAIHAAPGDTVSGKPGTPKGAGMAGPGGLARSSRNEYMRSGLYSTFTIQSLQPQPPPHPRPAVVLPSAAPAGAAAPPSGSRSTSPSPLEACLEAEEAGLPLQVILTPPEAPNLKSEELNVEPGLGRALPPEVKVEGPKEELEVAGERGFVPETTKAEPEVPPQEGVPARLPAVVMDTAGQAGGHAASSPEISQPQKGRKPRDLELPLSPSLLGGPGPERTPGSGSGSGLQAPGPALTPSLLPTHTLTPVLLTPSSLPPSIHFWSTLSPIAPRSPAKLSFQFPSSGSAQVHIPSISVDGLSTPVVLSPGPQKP
# Method in brief: as §1
# GABPA = target: T3, GABPA (Homo sapiens, UniProt Q06546 1-454); conditions: protein: recombinant; tags: N-terminal GST; dsDNA, one strand shown
# T3 sequence: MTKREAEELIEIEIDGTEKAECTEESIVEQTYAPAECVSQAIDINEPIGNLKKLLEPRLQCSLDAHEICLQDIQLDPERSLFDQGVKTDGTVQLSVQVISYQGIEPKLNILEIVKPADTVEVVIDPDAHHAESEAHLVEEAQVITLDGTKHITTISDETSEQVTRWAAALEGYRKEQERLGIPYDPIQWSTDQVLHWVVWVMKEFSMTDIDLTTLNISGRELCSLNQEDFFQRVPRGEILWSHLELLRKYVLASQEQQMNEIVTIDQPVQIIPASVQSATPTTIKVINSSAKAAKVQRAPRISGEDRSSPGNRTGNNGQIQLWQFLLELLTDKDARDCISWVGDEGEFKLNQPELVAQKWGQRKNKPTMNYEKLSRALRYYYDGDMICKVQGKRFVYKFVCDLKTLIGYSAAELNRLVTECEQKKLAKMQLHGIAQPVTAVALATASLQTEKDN
# Method in brief: as §1
# ERG = target: T4, ERG (Homo sapiens, UniProt P11308 1-479); conditions: protein: recombinant; tags: N-terminal GST; dsDNA, one strand shown
# T4 sequence: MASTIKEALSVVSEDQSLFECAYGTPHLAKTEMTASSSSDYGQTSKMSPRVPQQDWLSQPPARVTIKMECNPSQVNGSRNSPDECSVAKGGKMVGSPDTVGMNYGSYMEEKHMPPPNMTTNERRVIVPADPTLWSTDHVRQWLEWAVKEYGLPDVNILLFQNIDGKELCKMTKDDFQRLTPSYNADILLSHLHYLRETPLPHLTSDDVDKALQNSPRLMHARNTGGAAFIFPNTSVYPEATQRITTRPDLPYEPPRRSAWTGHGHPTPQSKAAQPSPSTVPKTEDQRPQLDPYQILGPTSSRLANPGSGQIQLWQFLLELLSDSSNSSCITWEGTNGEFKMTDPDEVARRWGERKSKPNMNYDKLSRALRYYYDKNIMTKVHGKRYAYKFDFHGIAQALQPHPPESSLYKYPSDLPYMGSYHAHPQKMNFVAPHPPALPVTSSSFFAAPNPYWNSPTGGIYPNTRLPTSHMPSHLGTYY
# Method in brief: as §1
# ELF1 = ELF1 (Homo sapiens, UniProt P32519 1-619); conditions: protein: recombinant; tags: N-terminal GST; dsDNA, one strand shown
# Sequence of ELF1 (P32519 whole entry): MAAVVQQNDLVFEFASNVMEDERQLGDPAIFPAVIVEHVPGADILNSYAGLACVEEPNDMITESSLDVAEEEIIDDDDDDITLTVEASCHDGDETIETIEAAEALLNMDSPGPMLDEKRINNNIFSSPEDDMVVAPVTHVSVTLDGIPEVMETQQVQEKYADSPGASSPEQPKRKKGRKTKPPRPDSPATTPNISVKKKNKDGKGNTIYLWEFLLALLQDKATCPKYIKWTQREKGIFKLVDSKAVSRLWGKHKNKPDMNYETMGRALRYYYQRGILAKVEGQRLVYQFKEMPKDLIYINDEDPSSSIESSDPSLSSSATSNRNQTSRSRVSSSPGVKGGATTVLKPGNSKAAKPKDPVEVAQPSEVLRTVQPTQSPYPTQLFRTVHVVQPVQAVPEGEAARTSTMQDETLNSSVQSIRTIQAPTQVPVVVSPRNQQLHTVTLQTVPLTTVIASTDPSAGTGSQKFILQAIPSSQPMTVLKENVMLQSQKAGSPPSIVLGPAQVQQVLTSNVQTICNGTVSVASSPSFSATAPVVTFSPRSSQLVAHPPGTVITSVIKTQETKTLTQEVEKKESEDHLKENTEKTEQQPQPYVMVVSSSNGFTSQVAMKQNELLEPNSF
# Method in brief: as §1
# EHF = target: T5, EHF (Homo sapiens, UniProt Q9NZC4 1-300); conditions: protein: recombinant; tags: N-terminal GST; dsDNA, one strand shown
# T5 sequence: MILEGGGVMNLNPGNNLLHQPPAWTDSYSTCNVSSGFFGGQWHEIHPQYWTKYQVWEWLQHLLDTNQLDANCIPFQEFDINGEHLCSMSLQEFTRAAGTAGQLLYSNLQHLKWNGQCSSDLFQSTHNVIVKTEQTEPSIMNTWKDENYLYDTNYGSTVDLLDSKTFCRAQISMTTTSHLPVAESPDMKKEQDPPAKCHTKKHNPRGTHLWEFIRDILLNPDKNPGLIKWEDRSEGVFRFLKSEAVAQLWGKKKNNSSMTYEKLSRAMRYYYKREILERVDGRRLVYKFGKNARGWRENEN
# Method in brief: as §1
# SPI1 = SPI1 (Homo sapiens, UniProt P17947 1-270); conditions: protein: recombinant; tags: N-terminal GST; dsDNA, one strand shown
# Method in brief: as §1
# SPIB = SPIB (Homo sapiens, UniProt Q01892 1-262); conditions: protein: recombinant; tags: N-terminal GST; dsDNA, one strand shown
# Sequence of SPIB (Q01892 whole entry): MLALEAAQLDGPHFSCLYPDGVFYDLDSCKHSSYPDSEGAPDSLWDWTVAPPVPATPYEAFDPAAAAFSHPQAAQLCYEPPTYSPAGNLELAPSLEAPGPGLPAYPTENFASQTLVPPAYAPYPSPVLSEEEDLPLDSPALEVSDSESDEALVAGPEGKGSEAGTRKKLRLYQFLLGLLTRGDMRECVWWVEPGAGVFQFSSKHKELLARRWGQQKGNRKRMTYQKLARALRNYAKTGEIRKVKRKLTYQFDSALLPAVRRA
# Method in brief: as §1
# ELK3 = target: T6, ELK3 (Homo sapiens, UniProt P41970 1-407); conditions: protein: recombinant; tags: N-terminal GST; dsDNA, one strand shown
# T6 sequence: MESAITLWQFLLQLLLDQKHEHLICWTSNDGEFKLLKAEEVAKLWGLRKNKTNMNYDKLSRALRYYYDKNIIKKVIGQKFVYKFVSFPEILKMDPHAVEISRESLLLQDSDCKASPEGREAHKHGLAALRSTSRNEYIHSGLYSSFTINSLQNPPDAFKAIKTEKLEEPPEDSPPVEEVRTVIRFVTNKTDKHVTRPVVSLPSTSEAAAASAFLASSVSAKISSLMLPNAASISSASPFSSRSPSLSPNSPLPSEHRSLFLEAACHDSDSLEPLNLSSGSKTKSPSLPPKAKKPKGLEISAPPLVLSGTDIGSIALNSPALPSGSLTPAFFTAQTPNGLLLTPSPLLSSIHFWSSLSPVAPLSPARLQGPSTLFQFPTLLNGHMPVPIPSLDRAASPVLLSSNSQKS
# Method in brief: as §1
# FEV = target: T7, FEV (Homo sapiens, UniProt Q99581 1-238); conditions: protein: recombinant; tags: N-terminal GST; dsDNA, one strand shown
# T7 sequence: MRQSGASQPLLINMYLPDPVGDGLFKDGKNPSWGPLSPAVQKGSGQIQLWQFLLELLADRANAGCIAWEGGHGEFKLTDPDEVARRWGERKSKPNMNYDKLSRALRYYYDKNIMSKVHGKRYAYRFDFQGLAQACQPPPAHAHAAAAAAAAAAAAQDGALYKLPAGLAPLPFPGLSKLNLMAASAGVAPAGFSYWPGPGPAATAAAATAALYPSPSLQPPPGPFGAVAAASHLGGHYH
# Method in brief: as §1
# ETV5 = ETV5 (Homo sapiens, UniProt P41161 1-510); conditions: protein: recombinant; tags: N-terminal GST; dsDNA, one strand shown
# Sequence of ETV5 (P41161 whole entry): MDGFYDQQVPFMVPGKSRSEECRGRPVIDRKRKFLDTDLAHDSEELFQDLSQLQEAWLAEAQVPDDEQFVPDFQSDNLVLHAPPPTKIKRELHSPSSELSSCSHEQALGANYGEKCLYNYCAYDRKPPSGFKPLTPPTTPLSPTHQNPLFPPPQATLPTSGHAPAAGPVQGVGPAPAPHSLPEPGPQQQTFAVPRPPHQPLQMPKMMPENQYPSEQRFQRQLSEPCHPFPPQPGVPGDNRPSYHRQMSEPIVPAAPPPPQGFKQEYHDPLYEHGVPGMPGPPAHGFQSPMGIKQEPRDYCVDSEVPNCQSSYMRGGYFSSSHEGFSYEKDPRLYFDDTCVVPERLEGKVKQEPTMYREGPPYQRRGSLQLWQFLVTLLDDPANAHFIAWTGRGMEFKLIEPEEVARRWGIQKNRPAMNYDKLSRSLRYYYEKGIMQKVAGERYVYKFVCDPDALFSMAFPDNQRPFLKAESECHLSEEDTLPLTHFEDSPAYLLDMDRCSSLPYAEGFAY
# Method in brief: as §1
# HSF1 = HSF1 (Homo sapiens, UniProt Q00613 1-529); conditions: protein: recombinant; tags: N-terminal GST; chain copies: 3; dsDNA, one strand shown
# Sequence of HSF1 (Q00613 whole entry): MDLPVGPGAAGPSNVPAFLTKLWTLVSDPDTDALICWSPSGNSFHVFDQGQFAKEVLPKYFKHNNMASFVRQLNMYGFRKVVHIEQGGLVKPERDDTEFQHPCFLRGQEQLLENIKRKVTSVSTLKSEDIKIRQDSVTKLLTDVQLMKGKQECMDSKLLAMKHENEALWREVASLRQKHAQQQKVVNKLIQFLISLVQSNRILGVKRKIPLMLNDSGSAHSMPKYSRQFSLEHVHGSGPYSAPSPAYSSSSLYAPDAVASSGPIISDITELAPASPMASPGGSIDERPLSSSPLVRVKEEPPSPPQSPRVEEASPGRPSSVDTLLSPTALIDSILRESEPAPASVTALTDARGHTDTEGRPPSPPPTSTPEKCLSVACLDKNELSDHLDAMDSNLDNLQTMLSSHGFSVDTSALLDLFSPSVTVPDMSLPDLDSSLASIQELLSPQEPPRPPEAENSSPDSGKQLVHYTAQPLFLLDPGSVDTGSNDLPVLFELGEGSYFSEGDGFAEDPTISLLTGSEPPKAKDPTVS
# Method in brief: as §1
# SPIC = target: T8, SPIC (Homo sapiens, UniProt Q8N5J4 1-248); conditions: protein: recombinant; tags: N-terminal GST; dsDNA, one strand shown
# T8 sequence: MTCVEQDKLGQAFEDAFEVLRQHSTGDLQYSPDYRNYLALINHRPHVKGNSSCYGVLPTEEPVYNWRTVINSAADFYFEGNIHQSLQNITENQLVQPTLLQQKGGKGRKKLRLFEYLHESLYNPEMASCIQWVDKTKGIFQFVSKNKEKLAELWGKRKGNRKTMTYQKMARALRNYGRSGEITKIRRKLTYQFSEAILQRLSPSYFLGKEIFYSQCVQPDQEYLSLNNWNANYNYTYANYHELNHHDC
# Method in brief: as §1
# ELF4 = ELF4 (Homo sapiens, UniProt Q99607 1-663); conditions: protein: recombinant; tags: N-terminal GST; dsDNA, one strand shown
# Sequence of ELF4 (Q99607 whole entry): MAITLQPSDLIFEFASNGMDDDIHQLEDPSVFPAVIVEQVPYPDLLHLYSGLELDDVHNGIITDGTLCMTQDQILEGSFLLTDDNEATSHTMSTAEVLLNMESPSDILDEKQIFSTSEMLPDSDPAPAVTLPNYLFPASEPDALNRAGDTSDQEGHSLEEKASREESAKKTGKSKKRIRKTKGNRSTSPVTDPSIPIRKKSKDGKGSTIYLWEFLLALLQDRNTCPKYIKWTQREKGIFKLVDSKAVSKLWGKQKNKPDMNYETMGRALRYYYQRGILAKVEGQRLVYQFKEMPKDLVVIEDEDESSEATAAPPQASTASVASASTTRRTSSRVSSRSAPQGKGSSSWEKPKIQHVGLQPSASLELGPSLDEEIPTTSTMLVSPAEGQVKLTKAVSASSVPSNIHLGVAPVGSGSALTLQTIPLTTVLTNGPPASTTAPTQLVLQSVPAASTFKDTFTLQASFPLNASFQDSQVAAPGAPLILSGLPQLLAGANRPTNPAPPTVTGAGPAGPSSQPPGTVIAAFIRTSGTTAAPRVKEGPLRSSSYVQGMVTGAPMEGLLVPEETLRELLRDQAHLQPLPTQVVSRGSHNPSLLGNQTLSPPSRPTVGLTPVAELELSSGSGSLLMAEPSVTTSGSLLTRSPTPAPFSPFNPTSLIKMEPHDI
# Method in brief: as §1
# ELK4 = target: T9, ELK4 (Homo sapiens, UniProt P28324-2 1-405); conditions: protein: recombinant; tags: N-terminal GST; dsDNA, one strand shown
# T9 sequence: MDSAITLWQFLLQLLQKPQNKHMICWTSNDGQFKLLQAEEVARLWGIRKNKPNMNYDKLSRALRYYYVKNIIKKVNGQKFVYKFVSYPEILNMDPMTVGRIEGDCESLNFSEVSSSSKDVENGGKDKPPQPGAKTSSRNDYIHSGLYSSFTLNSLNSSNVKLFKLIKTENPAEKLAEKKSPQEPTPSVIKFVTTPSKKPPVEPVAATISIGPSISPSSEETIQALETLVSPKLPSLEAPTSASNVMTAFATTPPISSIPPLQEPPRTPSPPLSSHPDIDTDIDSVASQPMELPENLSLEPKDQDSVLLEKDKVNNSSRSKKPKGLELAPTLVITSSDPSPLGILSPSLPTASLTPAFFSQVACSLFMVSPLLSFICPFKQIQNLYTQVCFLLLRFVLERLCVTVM
# Method in brief: as §1
# ETV2 = target: T10, ETV2 (Homo sapiens, UniProt O00321 1-342); conditions: protein: recombinant; tags: N-terminal GST; dsDNA, one strand shown
# T10 sequence: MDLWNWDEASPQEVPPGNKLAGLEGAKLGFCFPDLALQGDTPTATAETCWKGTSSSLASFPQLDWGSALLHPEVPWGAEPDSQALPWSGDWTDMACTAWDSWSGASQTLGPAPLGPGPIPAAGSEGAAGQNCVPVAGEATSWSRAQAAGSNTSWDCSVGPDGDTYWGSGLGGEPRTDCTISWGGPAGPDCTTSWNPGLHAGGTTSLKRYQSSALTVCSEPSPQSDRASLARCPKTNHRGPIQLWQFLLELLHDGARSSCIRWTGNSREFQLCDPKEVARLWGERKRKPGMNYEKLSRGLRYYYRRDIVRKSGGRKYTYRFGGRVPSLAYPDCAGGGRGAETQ
# Method in brief: as §1
# ELF3 = target: T11, ELF3 (Homo sapiens, UniProt P78545 1-371); conditions: protein: recombinant; tags: N-terminal GST; dsDNA, one strand shown
# T11 sequence: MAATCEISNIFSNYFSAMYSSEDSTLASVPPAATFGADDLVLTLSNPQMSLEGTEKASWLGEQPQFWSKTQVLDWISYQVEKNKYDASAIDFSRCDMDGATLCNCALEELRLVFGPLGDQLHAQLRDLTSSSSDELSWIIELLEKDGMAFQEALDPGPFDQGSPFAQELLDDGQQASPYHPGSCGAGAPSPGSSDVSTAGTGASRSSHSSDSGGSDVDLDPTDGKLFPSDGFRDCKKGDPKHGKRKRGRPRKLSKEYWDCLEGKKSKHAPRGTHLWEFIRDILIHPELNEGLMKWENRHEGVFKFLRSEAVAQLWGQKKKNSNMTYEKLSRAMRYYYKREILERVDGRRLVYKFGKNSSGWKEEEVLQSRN
# Method in brief: as §1
# CRX = CRX (Homo sapiens, UniProt O43186 1-299); conditions: protein: recombinant; tags: N-terminal GST; dsDNA, one strand shown
# Sequence of CRX (O43186 whole entry): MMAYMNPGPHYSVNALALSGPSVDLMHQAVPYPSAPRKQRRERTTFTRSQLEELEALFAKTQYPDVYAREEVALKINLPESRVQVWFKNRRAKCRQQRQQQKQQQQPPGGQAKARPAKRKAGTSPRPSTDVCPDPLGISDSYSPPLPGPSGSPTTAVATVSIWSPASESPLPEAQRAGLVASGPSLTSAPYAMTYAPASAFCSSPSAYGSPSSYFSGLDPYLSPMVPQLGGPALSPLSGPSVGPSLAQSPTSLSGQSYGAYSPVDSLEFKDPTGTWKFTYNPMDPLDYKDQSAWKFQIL
# Method in brief: as §1
# ETV1 = ETV1 (Homo sapiens, UniProt P50549 1-477); conditions: protein: recombinant; tags: N-terminal GST; dsDNA, one strand shown
# Sequence of ETV1 (P50549 whole entry): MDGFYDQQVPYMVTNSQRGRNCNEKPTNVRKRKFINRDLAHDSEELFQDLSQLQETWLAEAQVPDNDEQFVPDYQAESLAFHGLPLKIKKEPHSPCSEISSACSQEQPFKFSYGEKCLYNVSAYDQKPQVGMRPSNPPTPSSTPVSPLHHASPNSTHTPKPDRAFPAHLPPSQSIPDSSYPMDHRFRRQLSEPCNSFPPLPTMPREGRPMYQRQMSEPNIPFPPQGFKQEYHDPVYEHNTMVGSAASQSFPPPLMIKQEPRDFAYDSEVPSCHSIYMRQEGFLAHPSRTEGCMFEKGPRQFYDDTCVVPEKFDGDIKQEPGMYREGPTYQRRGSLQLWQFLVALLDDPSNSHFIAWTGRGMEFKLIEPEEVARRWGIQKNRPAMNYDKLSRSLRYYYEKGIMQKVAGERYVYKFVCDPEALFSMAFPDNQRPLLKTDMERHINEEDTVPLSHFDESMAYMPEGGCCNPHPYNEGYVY
# Method in brief: as §1
sequence,measurement,setting,value
TAAGTA,binding signal,FLI1,"1.21 fold enrichment (6-mer frequency, TF over GST control)"
same,binding signal,ELK1,"1.26 fold enrichment (6-mer frequency, TF over GST control)"
same,binding signal,GABPA,"1.28 fold enrichment (6-mer frequency, TF over GST control)"
same,binding signal,ERG,"1.22 fold enrichment (6-mer frequency, TF over GST control)"
same,binding signal,ELF1,"1.24 fold enrichment (6-mer frequency, TF over GST control)"
same,binding signal,EHF,"1.19 fold enrichment (6-mer frequency, TF over GST control)"
same,binding signal,SPI1,"1.16 fold enrichment (6-mer frequency, TF over GST control)"
same,binding signal,SPIB,"1.22 fold enrichment (6-mer frequency, TF over GST control)"
same,binding signal,ELK3,"1.22 fold enrichment (6-mer frequency, TF over GST control)"
same,binding signal,FEV,"1.16 fold enrichment (6-mer frequency, TF over GST control)"
same,binding signal,ETV5,"1.18 fold enrichment (6-mer frequency, TF over GST control)"
same,binding signal,HSF1,"1.76 fold enrichment (6-mer frequency, TF over GST control)"
same,binding signal,SPIC,"1.25 fold enrichment (6-mer frequency, TF over GST control)"
same,binding signal,ELF4,"1.24 fold enrichment (6-mer frequency, TF over GST control)"
same,binding signal,ELK4,"1.18 fold enrichment (6-mer frequency, TF over GST control)"
same,binding signal,ETV2,"1.38 fold enrichment (6-mer frequency, TF over GST control)"
same,binding signal,ELF3,"1.36 fold enrichment (6-mer frequency, TF over GST control)"
same,binding signal,CRX,"2.63 fold enrichment (6-mer frequency, TF over GST control)"
same,binding signal,ETV1,"1.29 fold enrichment (6-mer frequency, TF over GST control)"
